# Experimental data published in PubChem BioAssay (Tox21).
# A number with no mark means an inactive call. Records with an inconclusive call do not appear. A call without a number means that no potency is given here. The source made the active and inactive calls. Calls come from the whole dose curve; as a rule, active = well fitted curve in the direction sought with a large enough effect in the repeat runs; inconclusive = weak or mixed curves; inactive = no such curve, though single readings can be large; an effect the other way counts as inactive or inconclusive.
# Tests used:
# [1] = qHTS RealTime-Glo MT Cell Viability Assay in HEK293 cells - 16 hour (AID 1224872); note: nearly all actives have a fitted effect of over 50% in size; note: potency is the fitted concentration of half-maximal effect
# In short: (§1)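 Homogeneous bioluminescent viability format in HEK293 cells (600 cells/well). Following 5 h at 37 C/5% CO2, 23 nL compound was pintooled; the signal was measured repeatedly during 40 h incubation.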
# [2] = qHTS RealTime-Glo MT Cell Viability Assay in HepG2 cells - 8 hour (AID 1224873); note: nearly all actives have a fitted effect of over 55% in size
# In short: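 HepG2 cells mixed with RealTime-Glo MT reagents (NanoLuc plus cell-permeant prosubstrate) were seeded at 600 cells/well, incubated 5 h at 37 C/5% CO2, then pinned with compounds in DMSO; nonlytic luminescence tracked viability during 40 h treatment.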
# [3] = qHTS RealTime-Glo MT Cell Viability Assay in HEK293 cells - 40 hour (AID 1224874); conditions: RealTime-Glo luminescence; max response: hits give low values; note: nearly all actives have a fitted effect of over 50% in size; note: potency is the fitted concentration of half-maximal effect
# In short: (§2)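 Nonlytic bioluminescent viability monitoring. HEK293 at 600 cells/well with reagent; 5 h settle; compound transfer by pintool; plates held at 37 C and read at set time points.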
# [4] = A CellTox Green Cytotoxicity Assay to monitor cytotoxicity in HepG2 cells - 16 hour (AID 1224876); note: nearly all actives have a fitted effect of over 45% in size
# In short: (§3)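 Real-time, homogeneous cytotoxicity readout: dead-cell DNA staining by CellTox Green in HepG2 monolayers, fluorescence measured at timed intervals up to 40 h of continuous compound exposure.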
# [5] = A CellTox Green Cytotoxicity Assay to monitor cytotoxicity in HepG2 cells - 24 hour (AID 1224878); note: nearly all actives have a fitted effect of over 45% in size
# In short: as §3
# [6] = A CellTox Green Cytotoxicity Assay to monitor cytotoxicity in HepG2 cells - 40 hour (AID 1224879); note: nearly all actives have a fitted effect of over 40% in size
# In short: as §3
# [7] = qHTS RealTime-Glo MT Cell Viability Assay in HEK293 cells - 0 hour (AID 1224880); note: top concentration of the series differs between compounds; nearly all actives have a fitted effect of over 45% in size
# In short: as §2
# [8] = A CellTox Green Cytotoxicity Assay to monitor cytotoxicity in HepG2 cells - 0 hour (AID 1224882); note: nearly all actives have a fitted effect of over 35% in size
# In short: as §3
# [9] = A CellTox Green Cytotoxicity Assay to monitor cytotoxicity in HepG2 cells - 32 hour (AID 1224883); note: nearly all actives have a fitted effect of over 50% in size
# In short: as §3
# [10] = A CellTox Green Cytotoxicity Assay to monitor cytotoxicity in HEK293 cells - 8 hour (AID 1224884); note: nearly all actives have a fitted effect of over 35% in size
# In short: (§4)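 Cytotoxicity was tracked continuously in HEK293 cells by a DNA-binding dye excluded from viable cells. Compounds were transferred in DMSO 5 h after seeding; fluorescence was recorded at intervals up to 40 h.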
# [11] = qHTS RealTime-Glo MT Cell Viability Assay in HepG2 cells - 16 hour (AID 1224885); note: nearly all actives have a fitted effect of over 50% in size
# In short: (§5)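 Cell number in HepG2 cultures estimated from NanoLuc luminescence generated by metabolic reduction of a prosubstrate by living cells. The homogeneous, nonlytic format allowed repeated reads at 0, 8, 16, 24, 32 and 40 h of compound exposure.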
# [12] = qHTS RealTime-Glo MT Cell Viability Assay in HEK293 cells - 24 hour (AID 1224886); note: nearly all actives have a fitted effect of over 50% in size; note: potency is the fitted concentration of half-maximal effect
# In short: as §1
# [13] = qHTS RealTime-Glo MT Cell Viability Assay in HEK293 cells - 8 hour (AID 1224887); note: nearly all actives have a fitted effect of over 50% in size; note: potency is the fitted concentration of half-maximal effect
# In short: as §2
# [14] = A CellTox Green Cytotoxicity Assay to monitor cytotoxicity in HEK293 cells - 16 hour (AID 1224888); note: nearly all actives have a fitted effect of over 35% in size; note: potency is the fitted concentration of half-maximal effect
# In short: as §4
# [15] = qHTS RealTime-Glo MT Cell Viability Assay in HepG2 cells - 0 hour (AID 1224889); note: nearly all actives have a fitted effect of over 50% in size; note: potency is the fitted concentration of half-maximal effect
# In short: as §5
# [16] = A CellTox Green Cytotoxicity Assay to monitor cytotoxicity in HepG2 cells - 8 hour (AID 1224890); note: nearly all actives have a fitted effect of over 45% in size
# In short: as §3
# [17] = A CellTox Green Cytotoxicity Assay to monitor cytotoxicity in HEK293 cells - 24 hour (AID 1224875)
# In short: as §4
# [18] = qHTS RealTime-Glo MT Cell Viability Assay in HepG2 cells - 32 hour (AID 1224877); note: nearly all actives have a fitted effect of over 55% in size
# In short: as §5
# [19] = A CellTox Green Cytotoxicity Assay to monitor cytotoxicity in HEK293 cells - 32 hour (AID 1224881); note: nearly all actives have a fitted effect of over 40% in size; note: potency is the fitted concentration of half-maximal effect
# In short: as §4
# [20] = qHTS assay to identify small molecule antagonists of the estrogen receptor alpha (ER-alpha) signaling pathway using the BG1 cell line in the presence of 0.1 nM 17-beta-estradiol - cell viability counter screen (AID 1259241); note: nearly all actives have a fitted effect of over 40% in size
# In short: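 VM7Luc4E2 cells (endogenous full-length ER-alpha, 4xERE-luciferase), cultured 5 days in charcoal-stripped serum, exposed to compounds with 0.1 nM 17beta-estradiol (final) for 22 hr at 37C. Viability read in same wells as live-cell protease fluorescence after 30 min.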
smiles,measurement,setting,value
Oc1cc(O)c(Cl)cc1Cl,Potency,[1],inactive
same,Potency,[2],inactive
same,max response,[3],17.2%
same,Potency,[4],inactive
same,Potency,[5],inactive
same,Potency,[6],inactive
same,Potency,[7],inactive
same,Potency,[8],inactive
same,Potency,[9],inactive
same,Potency,[10],inactive
same,Potency,[11],inactive
same,Potency,[12],inactive
same,Potency,[13],inactive
same,Potency,[14],inactive
same,Potency,[15],inactive
same,Potency,[16],inactive
NC(=O)N(O)[C@@H]1COc2cc(OCc3ccccc3)ccc21,Potency,[1],inactive
same,Potency,[2],inactive
same,Potency,[17],inactive
same,Potency,[4],inactive
same,Potency,[18],inactive
same,Potency,[7],inactive
same,Potency,[19],inactive
same,Potency,[8],inactive
same,Potency,[10],inactive
same,Potency,[11],inactive
same,Potency,[13],inactive
same,Potency,[14],inactive
same,Potency,[15],inactive
same,Potency,[16],inactive
same,Potency,[20],inactive
COc1ccc(C(=O)c2cccc(O)c2)c(OC)c1,Potency,[1],inactive
same,Potency,[2],inactive
same,Potency,[17],inactive
same,Potency,[18],inactive
same,Potency,[5],inactive
same,Potency,[6],inactive
same,Potency,[7],inactive
same,Potency,[19],inactive
same,Potency,[8],inactive
same,Potency,[9],inactive
same,Potency,[10],inactive
same,Potency,[11],inactive
same,Potency,[12],inactive
same,Potency,[14],inactive
same,Potency,[15],inactive
same,Potency,[16],inactive
same,Potency,[20],inactive
CC(=O)OCC(=O)[C@@]12OC(C)(C)O[C@@H]1C[C@H]1[C@@H]3C[C@H](F)C4=CC(=O)C=C[C@]4(C)[C@@]3(F)[C@@H](O)C[C@@]12C,Potency,[1],inactive
same,Potency,[2],inactive
same,Potency,[4],inactive
same,Potency,[18],inactive
same,Potency,[5],inactive
same,Potency,[6],inactive
same,Potency,[8],inactive
same,Potency,[9],inactive
same,Potency,[10],inactive
same,Potency,[11],inactive
same,Potency,[12],inactive
same,Potency,[13],inactive
same,Potency,[14],inactive
same,Potency,[15],2.68 µM (active)
same,Potency,[16],inactive
same,Potency,[20],inactive
N#C/C(=C1/SC[C@@H](c2ccc(Cl)cc2Cl)S1)n1ccnc1,Potency,[1],inactive
same,max response,[3],-23.1%
same,Potency,[17],inactive
same,Potency,[4],inactive
same,Potency,[18],inactive
same,Potency,[5],inactive
same,Potency,[7],inactive
same,Potency,[19],inactive
same,Potency,[8],inactive
same,Potency,[9],inactive
same,Potency,[10],inactive
same,Potency,[12],inactive
same,Potency,[14],inactive
same,Potency,[15],inactive
same,Potency,[16],inactive
same,Potency,[20],inactive
CCCOc1ccc(S(=O)(=O)N2CCN(CC)CC2)cc1-c1nc2c(CC)n(Cc3ccccn3)nc2c(=O)[nH]1,Potency,[1],inactive
same,Potency,[2],inactive
same,Potency,[17],inactive
same,Potency,[4],inactive
same,Potency,[18],inactive
same,Potency,[5],inactive
same,Potency,[6],inactive
same,Potency,[7],inactive
same,Potency,[19],inactive
same,Potency,[8],inactive
same,Potency,[9],inactive
same,Potency,[10],inactive
same,Potency,[11],inactive
same,Potency,[14],inactive
same,Potency,[15],inactive
same,Potency,[16],inactive
same,Potency,[20],inactive
COC(OC)(C(=O)c1ccccc1)c1ccccc1,Potency,[1],inactive
same,Potency,[2],inactive
same,max response,[3],1.09%
same,Potency,[4],inactive
same,Potency,[5],inactive
same,Potency,[6],inactive
same,Potency,[19],inactive
same,Potency,[8],inactive
same,Potency,[9],inactive
same,Potency,[10],inactive
same,Potency,[11],inactive
same,Potency,[12],inactive
same,Potency,[13],inactive
same,Potency,[14],inactive
same,Potency,[15],inactive
same,Potency,[16],inactive
same,Potency,[20],inactive
CC[C@@H]([C@H](C)O)n1ncn(-c2ccc(N3CCN(c4ccc(OC[C@@H]5CO[C@@](Cn6cncn6)(c6ccc(F)cc6F)C5)cc4)CC3)cc2)c1=O,Potency,[1],5.35 µM (active)
same,Potency,[3],5.35 µM (active)
same,Potency,[17],inactive
same,Potency,[4],inactive
same,Potency,[5],inactive
same,Potency,[6],inactive
same,Potency,[7],inactive
same,Potency,[19],inactive
same,Potency,[8],inactive
same,Potency,[9],inactive
same,Potency,[10],inactive
same,Potency,[12],2.68 µM (active)
same,Potency,[13],6.01 µM (active)
same,Potency,[14],inactive
same,Potency,[15],inactive
same,Potency,[16],inactive
same,Potency,[20],inactive
CCCCC/C(=C\c1ccccc1)CO,Potency,[1],inactive
same,Potency,[2],inactive
same,max response,[3],-12.8%
same,Potency,[4],inactive
same,Potency,[5],inactive
same,Potency,[6],inactive
same,Potency,[7],inactive
same,Potency,[19],43.1 µM (active)
same,Potency,[8],inactive
same,Potency,[9],inactive
same,Potency,[11],inactive
same,Potency,[12],inactive
same,Potency,[14],48.4 µM (active)
same,Potency,[15],inactive
same,Potency,[16],inactive
same,Potency,[20],inactive
CC1=C(/C=C/C(C)=C\C=C\C(C)=C\C(=O)O)C(C)(C)CCC1,Potency,[1],inactive
same,Potency,[2],inactive
same,max response,[3],-21.3%
same,Potency,[4],inactive
same,Potency,[5],inactive
same,Potency,[7],inactive
same,Potency,[8],inactive
same,Potency,[10],inactive
same,Potency,[14],inactive
same,Potency,[15],inactive
same,Potency,[16],inactive
same,Potency,[20],inactive
CCc1nn(CCCN2CCN(c3cccc(Cl)c3)CC2)c(=O)n1CCOc1ccccc1,Potency,[1],8.49 µM (active)
same,Potency,[3],8.49 µM (active)
same,Potency,[17],inactive
same,Potency,[4],inactive
same,Potency,[5],inactive
same,Potency,[7],inactive
same,Potency,[19],inactive
same,Potency,[8],inactive
same,Potency,[9],inactive
same,Potency,[10],inactive
same,Potency,[12],8.49 µM (active)
same,Potency,[13],10.7 µM (active)
same,Potency,[14],inactive
same,Potency,[16],inactive
same,Potency,[20],inactive
CNC(=S)NC,Potency,[1],inactive
same,Potency,[2],inactive
same,Potency,[17],inactive
same,Potency,[4],inactive
same,Potency,[18],inactive
same,Potency,[5],inactive
same,Potency,[7],inactive
same,Potency,[19],inactive
same,Potency,[8],inactive
same,Potency,[10],inactive
same,Potency,[11],inactive
same,Potency,[12],inactive
same,Potency,[13],inactive
same,Potency,[14],inactive
same,Potency,[15],inactive
same,Potency,[16],inactive
same,Potency,[20],inactive
OCC1CC=CCC1 (stereo not drawn),Potency,[1],inactive
same,Potency,[2],inactive
same,max response,[3],-1.94%
same,Potency,[4],inactive
same,Potency,[5],inactive
same,Potency,[6],inactive
same,Potency,[7],inactive
same,Potency,[8],inactive
same,Potency,[9],inactive
same,Potency,[10],inactive
same,Potency,[11],inactive
same,Potency,[12],inactive
same,Potency,[13],inactive
same,Potency,[14],inactive
same,Potency,[15],inactive
same,Potency,[16],inactive
same,Potency,[20],inactive
NC(=O)Cn1c(=O)cc(CCN2CCN(c3nccc4sccc34)CC2)c2ccc(F)cc21,Potency,[1],49 µM (active)
same,Potency,[3],43.6 µM (active)
same,Potency,[17],inactive
same,Potency,[4],inactive
same,Potency,[5],inactive
same,Potency,[6],inactive
same,Potency,[19],inactive
same,Potency,[8],inactive
same,Potency,[9],inactive
same,Potency,[10],inactive
same,Potency,[12],49 µM (active)
same,Potency,[14],inactive
same,Potency,[15],13.8 µM (active)
same,Potency,[16],inactive
same,Potency,[20],inactive
C[C@@H]1C[C@H]2[C@@H]3CCC4=CC(=O)C=C[C@]4(C)[C@@]3(F)[C@@H](O)C[C@]2(C)[C@@]1(O)C(=O)CO,Potency,[1],inactive
same,Potency,[2],inactive
same,Potency,[17],inactive
same,Potency,[4],inactive
same,Potency,[18],inactive
same,Potency,[5],inactive
same,Potency,[6],inactive
same,Potency,[7],inactive
same,Potency,[19],inactive
same,Potency,[8],inactive
same,Potency,[9],inactive
same,Potency,[10],inactive
same,Potency,[11],inactive
same,Potency,[12],inactive
same,Potency,[13],inactive
same,Potency,[14],inactive
same,Potency,[15],22.2 µM (active)
same,Potency,[16],inactive
same,Potency,[20],inactive
COc1ccc([C@@H]2Sc3ccccc3NC(=O)[C@@H]2O)cc1,Potency,[1],inactive
same,Potency,[2],inactive
same,Potency,[17],inactive
same,Potency,[4],inactive
same,Potency,[18],inactive
same,Potency,[5],inactive
same,Potency,[7],inactive
same,Potency,[19],inactive
same,Potency,[8],inactive
same,Potency,[10],inactive
same,Potency,[11],inactive
same,Potency,[13],inactive
same,Potency,[14],inactive
same,Potency,[15],inactive
same,Potency,[16],inactive
same,Potency,[20],inactive
